Out of some 140,000 compounds screened, about 860 (0.61%) were called active. Cut-off read from the data, not from the text of the source: active = inhibition above about 25%; inactive = the rest. The entries come from a sample that favours actives as a whole.
molecular target: E3 ubiquitin-protein ligase RBX1 (Homo sapiens) + Cullin-1 (Homo sapiens) (UniProt P62877+Q13616); assay: inhibitors of human ROC1-CUL1 ubiquitin ligase activity (AID 1347404); details: in vitro K48 di-Ub FRET, acceptor:donor ratio, 45 min; at 10 µM; hits give high values
Sequence (P62877 whole entry, looked up): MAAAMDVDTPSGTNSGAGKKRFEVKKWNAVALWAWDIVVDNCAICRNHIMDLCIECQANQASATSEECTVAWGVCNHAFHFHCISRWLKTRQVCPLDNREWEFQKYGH
Sequence (Q13616 whole entry, looked up): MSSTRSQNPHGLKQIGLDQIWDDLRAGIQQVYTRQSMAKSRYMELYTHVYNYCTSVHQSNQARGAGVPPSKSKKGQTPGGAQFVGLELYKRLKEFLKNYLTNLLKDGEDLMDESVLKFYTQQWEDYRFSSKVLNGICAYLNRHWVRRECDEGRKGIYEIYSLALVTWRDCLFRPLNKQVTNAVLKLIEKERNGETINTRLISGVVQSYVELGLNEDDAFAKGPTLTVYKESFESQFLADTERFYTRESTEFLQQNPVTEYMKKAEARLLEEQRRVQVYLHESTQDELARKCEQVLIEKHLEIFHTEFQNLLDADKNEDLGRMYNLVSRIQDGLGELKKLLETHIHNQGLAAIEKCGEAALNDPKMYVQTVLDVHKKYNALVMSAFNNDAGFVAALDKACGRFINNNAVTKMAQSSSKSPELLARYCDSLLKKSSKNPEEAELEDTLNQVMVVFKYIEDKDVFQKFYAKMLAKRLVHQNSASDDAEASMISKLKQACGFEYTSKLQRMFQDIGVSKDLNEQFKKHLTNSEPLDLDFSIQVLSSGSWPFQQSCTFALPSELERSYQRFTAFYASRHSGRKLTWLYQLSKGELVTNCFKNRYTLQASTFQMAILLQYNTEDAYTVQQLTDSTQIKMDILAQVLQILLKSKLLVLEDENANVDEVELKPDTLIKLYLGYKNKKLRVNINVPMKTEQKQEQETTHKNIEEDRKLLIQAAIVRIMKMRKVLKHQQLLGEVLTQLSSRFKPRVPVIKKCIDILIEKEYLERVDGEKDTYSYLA

inhibition, active:
Cc1ccc(NC(=O)c2c(N)sc3c2CCC3)c(C)c1 43.1%
O=C(O)c1cc(-c2ccc(CC3=NC(=S)N(c4ccc(Cl)cc4)C3=O)o2)ccc1Cl 101%
Clc1ccc(C2=CSC3=Nc4cccc5cccc(c45)N23)cc1 86.8%

inhibition, inactive:
COc1ccccc1NC(=O)NC1CC(=O)N(CC(C)(C)C)C1 (stereo not given) -2.73%
CC(=O)c1ccc(NC(=O)CCCC(=O)OCC(=O)c2ccc(-c3ccccc3)cc2)cc1 -6.85%
COc1ccc(F)c(-c2nc(CN(C)Cc3nonc3C)c(C)o2)c1 3.31%
Cc1ccc(Cl)cc1N1CCN(C(=O)C23CC4CC(CC(C4)C2)C3)CC1 -7.78%
Cc1cccc(-n2c(C)c(C)n3c4c(=O)n(CCCO)c(=O)n(C)c4nc23)c1 -0.432%
COc1cccc(OC/C=C/CN2CCN(C)CC2)c1 -3.35%
Cc1cc(N2C(=O)C(=O)C(C(=O)c3ccc(F)cc3)C2c2ccccc2)no1 (stereo not given) -4.72%
COC(=O)Nc1ccc(S(=O)(=O)N2CCn3c4c(c5cc(C)ccc53)CCCC42)cc1 (stereo not given) -2.9%
Cc1ccccc1CS(=O)(=O)N1CCC(Cc2ccccc2)CC1 8.78%
CCOC(=O)c1cnc2c(C)cc(Cl)cc2c1N1CCN(Cc2ccccc2)CC1 -3.19%
O=C(/C=C/c1ccccc1)Oc1cccc(C(=O)Nc2nc3ccccc3[nH]2)c1 14.2%
Cc1ccc(N2C(=O)/C(=C\c3ccc(Cl)cc3)SC2=S)cc1 8.97%
CCCNC(=O)c1nnn(-c2ccc(C)cc2)c1C 2.76%
CCN(Cc1nccn1C)C(=O)c1ccc(N(C)CC2CCCCN2C)nc1 (stereo not given) -0.562%
CCNC(=O)N1CCNC(=O)C1CC(=O)N1CCN(c2ccc(OC)cc2)CC1 (stereo not given) 16.6%
CCOC(=O)c1cc(N2C(=O)c3cccc4cccc(c34)C2=O)ccc1Cl -1.46%
Cc1nc2ccccc2n1/N=C/c1ccccc1 3.45%
Cc1ccc(-c2c3nnc4ccccc4c3nc3sc4c(=O)[nH]c(C)nc4c23)cc1 6.93%
O=C(O)c1cc2c(s1)C=Cc1ccccc1C2 4.96%
Cc1ccc(CCC(=O)NCc2ccc(Cl)cc2)cc1 -2.97%
Nc1nnnn1/N=C/c1ccc([N+](=O)[O-])o1 5.46%
COC(=O)c1cccc(COC(=O)c2ccc(NC(C)=O)cc2)c1 1.6%
CN(C)S(=O)(=O)N1CCC(C(=O)Nc2ccc(Cl)c(C(F)(F)F)c2)CC1 6.61%
CC(C)(C)NS(=O)(=O)c1ccc(NC(=O)C2CCCO2)cc1 (stereo not given) -1.62%
O=C(CC1C(=O)NCCN1CCc1ccccc1)NCCCn1ncc2ccccc21 (stereo not given) 0.369%
CCn1c2ccccc2c2cc(NS(=O)(=O)c3ccc(Cl)nc3)ccc21 -11.1%
CCCOc1ccccc1/C=C1\C(=O)NN(c2cccc(Br)c2)C1=O 20%
O=C1C2CCCN2C(=O)N1CCCCN1CCN(c2cccc(C(F)(F)F)c2)CC1 (stereo not given) -6.27%
O=C(O)CSCC(=O)Nc1nccs1 -17.6%
Cc1ccc(C)c(-n2nnc(C(=O)Nc3ccc(N4CCN(C)CC4)cc3)c2C)c1 12.2%
O=C(/C=C/c1ccc([N+](=O)[O-])o1)c1ccco1 -10.2%
Oc1ccc2oc(SCCOCCOCCOCCSc3cc4cc(O)ccc4o3)cc2c1 0.44%
c1ccc(-c2oc(-c3ccccc3)c(-c3ccccc3)c2-c2ccccc2)cc1 -5.11%
c1cc2nsnc2cc1CN1CCCC(Nc2ccc3c(c2)OCO3)C1 (stereo not given) 2.61%
Cc1cc(/C=C2\C(=O)NC(=S)N(c3ccc(Cl)cc3)C2=O)c(C)n1-c1ccccc1 1.69%
CC(C)NC(=O)Cc1coc2ccc(C(C)(C)C)cc12 5.19%
Clc1ccc(COn2nnc3ccccc32)cc1Cl -0.0969%
Cc1[nH]nc2c1C(c1cccc(OCc3ccccc3Cl)c1)C(C#N)C(=N)O2 (stereo not given) -9.52%
CC1=NC(=O)C(C#N)=C(C)C1CSCc1ccco1 (stereo not given) 0.332%
CCN(CC1CCN(C2CCN(C)CC2)CC1)C(=O)c1occc1C 9.69%
O=C(O)c1ccccc1C(=O)Nc1ccc(-c2cn3ccsc3n2)cc1 10.3%
CCCNC(=O)C1CCN(Cc2ccccc2C)CC1 4.05%
CCOc1cc(/C=C2/SC(=O)N(C(C)C)C2=O)ccc1O -0.43%
CC1CCN(CC(O)COC2CC3CCC2(C)C3(C)C)CC1 (stereo not given) 0.492%
O=C([C@@H]1C[C@H]1c1ccccc1)N1CCOc2ccc(CN3CCN(c4ncccn4)CC3)cc2C1 -2.65%
O=C(OCc1ccc(Br)cc1)c1ccccc1C(=O)c1ccccc1 3.15%
C=CCN1C(=O)N=C(Cc2ccc(-c3cccc(F)c3)o2)C1=O 2%
CCCCc1nnc(SCC2=Nc3ccc(F)cc3C(=O)C2)n1C -6.52%
CCn1c2ccccc2c2cc(C=Nc3cccc(Cl)c3C)ccc21 -4.47%
Cc1c(CN2CCc3[nH]nc(-c4cccc(F)c4)c3C2)cnn1C 8.08%
CN(C)c1ccc(/C=C2\SC(=N)N(c3nccs3)C2=O)cc1 -5.77%
Cc1cc(Oc2cc(-n3[nH]c(=O)c4ccccc4c3=O)nc(-c3ccccc3)n2)cc(C)c1Cl 7.28%
COc1ccccc1-c1nc(CN2CCCC2c2n[nH]c(=O)[nH]2)c(C)o1 (stereo not given) -4.69%
O=C(c1nn2c(C(F)(F)F)c3c(nc2c1Cl)-c1ccccc1CC3)N1CCN(c2ccc(F)cc2)CC1 -4.56%
C#CCOc1ccc(/C=C2\SC(=S)N(c3cccc(C(=O)O)c3)C2=O)cc1OC -1.21%
Cc1ccc(C(=O)Nc2ccc(-c3nnc(SCC(=O)Nc4ccc(F)cc4)n3C)cc2)cc1 2.28%
OCc1ccc(-c2cc(Cl)cc(Cl)c2)o1 -5.33%
